# Screens: PubChem BioAssay, National Center for Advancing Translational Sciences (NCATS)
# Rab9 promoter act – Rab9 promoter activation; Huh7 Rab9 promoter-luciferase reporter, luminescence, 24 h; Potency, µM (top dose mostly 9.22 µM), without a hit: at the highest dose activation, negative = inhibition, hits mostly activators; 320,000 tested, 2.8% active; further: % of control where 0% means no effect; nearly all actives have a fitted effect of over 60% in size
#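 Promoter activation is measured as luciferase luminescence in Huh7 cells stably transfected with a Rab9 promoter–luciferase construct, following 24 h compound exposure at 37 °C and 10 min reagent incubation at ambient temperature.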
# SMN2 splice up – increases expression of the SMN2 splice variant; Potency, µM (titrated, usually from 46.1 µM), for inactives: at the top dose activity change, positive = activation, hits mostly activators; 210,000 tested, 2.8% active; HEK293 SMN2-luciferase splicing reporter, luminescence, 30-36 h; further: % of control where 0% means no effect; nearly all actives have a fitted effect of over 55% in size
#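 HEK293 cells carry an SMN2 […]–luciferase reporter in which exon 7 inclusion puts luciferase in frame. Cells were plated 10-12 h before compound addition, then incubated 30-36 h at 37C. ONE-Glo luminescence was read; sodium butyrate at 4.5 mM final served as control.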
# FLuc counter – counter-screen for miR-21 project: firefly luciferase inhibitors or activators. Potency, µM (top dose mostly 57.5 µM), for inactives: top-dose activity change, negative = inhibition, usual class: inhibitors. 360,000 tested, 6.9% active. purified FLuc, Km substrates, luminescence inhibition. P08659. AID 588342;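 further: plate controls were vehicle for no effect and reference inhibitor for full effect; nearly all actives have a fitted effect of over 55% in size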
# Target sequence (P08659 whole entry, looked up): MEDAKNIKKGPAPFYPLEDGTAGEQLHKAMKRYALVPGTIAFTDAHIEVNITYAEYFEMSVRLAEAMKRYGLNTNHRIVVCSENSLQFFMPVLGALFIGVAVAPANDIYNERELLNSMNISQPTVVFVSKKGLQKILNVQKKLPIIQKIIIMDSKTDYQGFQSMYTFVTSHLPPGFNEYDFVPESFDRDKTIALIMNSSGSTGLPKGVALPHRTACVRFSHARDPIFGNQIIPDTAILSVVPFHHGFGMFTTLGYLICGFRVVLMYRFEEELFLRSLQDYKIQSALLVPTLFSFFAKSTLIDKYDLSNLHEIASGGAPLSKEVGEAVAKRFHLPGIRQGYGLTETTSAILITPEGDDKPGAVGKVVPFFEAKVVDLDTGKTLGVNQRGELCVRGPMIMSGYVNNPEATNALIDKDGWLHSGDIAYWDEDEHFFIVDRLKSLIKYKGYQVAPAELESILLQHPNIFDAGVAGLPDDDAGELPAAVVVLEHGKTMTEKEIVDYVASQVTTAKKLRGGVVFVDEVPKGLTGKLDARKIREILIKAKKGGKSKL
#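 Purified P. pyralis luciferase (10nM final) with 10uM D-luciferin and 10uM ATP (Km levels) in 50mM Tris acetate pH 7.5, 10mM Mg acetate, 0.01% Tween-20, 0.05% BSA; qHTS 6-point titration, ~60 µM downward; luminescence read.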
# NPC1 promoter act – NPC1 promoter activation. AID 485313. Potency, µM (titrated, usually from 9.22 µM), for inactives: at the highest dose activation, actives largely listed as activators. 320,000 tested, 2.4% active. Huh7 NPC1 promoter luciferase reporter, 24 h; further: % of control where 0% means no effect; nearly all actives have a fitted effect of over 60% in size
#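 Compounds in DMSO were transferred onto Huh7 NPC1-luciferase reporter cells pre-incubated 2 h; after 24 h at 37 °C, Amplite reagent was dispensed and luminescence recorded 10 min later.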
# ELG1 repair inh – inhibitors of ELG1-dependent DNA repair in HEK293T cells; Potency, µM (series often up to 46.1 µM), for the others: top-dose activity change, negative = inhibition, actives largely listed as inhibitors; 330,000 tested, 2.3% active; HEK293T ELG1-luciferase reporter, luminescence, 16 h; DNA damage induced by 5-fluorouridine; further: on the % scale 0 is the no-effect control and ±100 the full control effect; nearly all actives have a fitted effect of over 55% in size
#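 DMSO vehicle served as the neutral condition. Each well held 2,000 cells given 5-fluorouridine plus compound; after 16 hr at 37 °C/5% CO2, ONE-Glo was added and luciferase measured 30 min later.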
# ELG1 genotox – inducers of genotoxicity in HEK293T ELG1-luciferase cells | HEK293T ELG1-luciferase reporter, luminescence, 16 h | Potency, µM (highest dose often 46 µM), for inactives: at the highest dose activity change, positive = activation, actives largely listed as activators | 330,000 tested, 1.3% active | AID 504466; further: % of control where 0% means no effect; nearly all actives have a fitted effect of over 60% in size
#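 Genotoxicity was scored as increased ELG1-luciferase reporter signal, measured by ONE-Glo luminescence (30 min, room temperature). Compound or vehicle exposure of the HEK293T reporter cells lasted 16 hr at 37°C.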
# * hit, by the source's call; ? = inconclusive; . = no result given; [ ] = dose if it differs, or a comment. In the library only some 9.2% were active in any assay of this set; here they are far more common. The call rests on the fitted dose curve; in most records, active means well fitted curve in the direction sought with a large enough effect; inconclusive means small, poorly fitted or top-dose-only effect, or another doubt; inactive means no such curve, though single readings can be large; an effect the other way counts as inactive or inconclusive. Potency means the concentration at half of the fitted maximal effect.
SMILES,Rab9 promoter act,SMN2 splice up,FLuc counter,NPC1 promoter act,ELG1 repair inh,ELG1 genotox
O=C(NCCC1=CCCCC1)c1cnc2n(c1=O)CCS2,?,11.2µM*,?,?,?,?
Cc1ccc(/C=C/C(=O)O)cc1S(=O)(=O)NC1CCS(=O)(=O)C1 (centres undefined),-11.7%,-12.4%,1.4%,-4.3%,4.4%,-1.7%
Cc1ccc(NC(=O)Cn2cc(C(F)(F)F)cc(Cl)c2=O)cc1S(=O)(=O)N1CCCCC1,-6.6%,.,0.5%,-3.8%,?,-6.9%
CCOc1ccccc1NC(=O)c1cc2ccccc2oc1=O,1.12µM*,.,-17.2%,3.16µM*,7.8%,9.0%
C=CCn1c(SCC(=O)O)nnc1-c1ccc(C(C)(C)C)cc1,5.0%,-2.3%,16.9µM*,-4.2%,0.1%,-1.6%
CC1=C(/C=C/C(C)=C/C=C/C(C)=C/C(=O)O)C(C)(C)CCC1O (centres undefined),.,-31.8%,.,.,.,.
CCOC(=O)CN(c1cc([N+](=O)[O-])ccc1OC)S(C)(=O)=O,0.4%,6.6%,-0.2%,7.5%,23.2%,-0.4%
Cc1ccc(-c2nc(N/N=C/c3ccccc3[N+](=O)[O-])c3ccccc3n2)cc1,3.55µM*,?,0.757µM*,1.58µM*,?,20.5%
C/C(=N/NC(=O)c1cccs1)c1cccs1,2.51µM*,.,10.7µM*,?,?,?
Cc1ccc(-c2cc(-c3cccc(F)c3)n[nH]2)c(O)c1,3.98µM*,14.1µM*,?,?,?,?
CC(=O)c1cccc(NC(=O)Cn2nc(-c3ccc(Cl)cc3)ccc2=O)c1,-1.7%,.,3.4%,-1.6%,-2.4%,-4.4%
COc1ccc(C2Nc3ccccc3-c3nnc(SC)nc3O2)cc1C (centres undefined),.,3.5%,-12.2%,.,.,.
COc1ccc(C(=O)Nn2cnc3ccccc3c2=O)c(OC)c1,2.51µM*,14.1µM*,?,2.24µM*,?,?
CCC(C)(C)C(=O)Nc1nnc(CCc2ccccc2)s1,3.98µM*,.,?,2.82µM*,?,20.6µM*
COc1ccc([N+](=O)[O-])cc1Nc1ncnc2ccccc12,-0.7%,-25.4%,9.1%,-7.4%,0.2%,-1.0%
CCc1ccc(NC(=O)Cn2nnc(C(=O)NCc3ccco3)c2N)cc1,-4.1%,-11.7%,-3.0%,-0.9%,0.0%,8.9%
Cc1occc1C(=O)N/N=C/c1c[nH]c2ccccc12,?,4.6%,13.5µM*,?,?,?
CN(C(=O)COC(=O)CCc1c[nH]c2ccccc12)C(c1ccccc1)c1ccccc1,-4.2%,10.0%,0.9%,-2.3%,-14.8%,0.0%
CC(C)(C)OC(=O)C[C@H]1C/C=C\C[C@H](CC(=O)N(CCO)Cc2ccccc2)C(=O)N[C@@H](c2ccccc2)COC1=O,.,.,.,.,8.2µM*,-6.7%
CCc1ccccc1NC(=O)C1CCCN(c2ncnc3onc(C)c23)C1 (centres undefined),.,.,-1.2%,.,.,.
Cc1ccc(C)c(N2CCN(C(c3ccccc3)c3nnc(-c4ccccc4F)o3)CC2)c1 (centres undefined),.,-23.1%,?,.,.,.
Cc1ccc(OCCOc2ccc(Br)cc2)c([N+](=O)[O-])n1,?,11.2µM*,9.53µM*,?,?,?
O=C(Nc1ccccc1)c1cc2c(=O)c3ccccc3oc2nc1C(F)(F)F,-2.0%,-18.6%,2.9%,-4.4%,0.9%,-2.8%
COc1ccc(/C=C/c2nc(N)nc(-c3ccccc3O)n2)cc1OC,1.4%,14.2%,?,-1.5%,20.6µM*,-1.4%
Cc1cccc(N2CCN(C(=O)CCNS(=O)(=O)c3ccc4c(c3)CCC(=O)N4)CC2)c1C,-13.1%,-82.7%,2.7%,-2.0%,11.2µM*,-15.4%
Cc1ccc(N2CCN(C(=O)c3cn(C)c4ccc(S(=O)(=O)N5CCCC5)cc4c3=O)CC2C)cc1 (centres undefined),.,-7.0%,0.4%,.,.,.
